According to ChEMBL document CHEMBL4513216, “Probing the Open Global Health Chemical Diversity Library for Multistage-Active Starting Points for Next-Generation Antimalarials” (ACS Infect Dis, 2020):
About 8,600 (12%) of roughly 69,000 compounds showed an effect of 50% or more. This is one part of a sample in which strong results are shown more often than they occur.

The molecules below were run on Plasmodium berghei (assay: Screen against P. berghei liver stage (PbLuc), transformed with Luciferase, at 10uM). Settings: tested at 10 uM.
Format: functional, HepG2

Row | Compound | INHIBITION [%]
1 | CS(=O)(=O)NCC1CCCCN1C(=O)c1csc(-c2ccsc2)n1 (centres undefined) | -89.3
2 | CCC(Nc1ccc(Oc2ccccc2OC)cc1)C(N)=O (centres undefined) | -34.1
3 | O=C1C[C@H]2[C@@H](CCN2C(=O)Cc2cccs2)N1Cc1ccncc1 | 37.1
4 | O=C(NCCSCc1ccco1)c1ccc(N2CCOCC2)cc1 | 17.7
5 | COc1cccc(CN(Cc2ccco2)Cc2[nH]cnc2C)c1 | 87.7
6 | Cc1noc(C)c1CN1CCOCC12CCN(c1ncccn1)CC2 | 47.5
7 | CC(C)N1CCOC(CC(=O)N2CCCN(c3ccc(F)cc3)CC2)C1 (centres undefined) | 22.1
8 | O=C(NCc1ccc(Cl)cc1Cl)NCC1(O)CCSC1 (centres undefined) | 31.2
9 | COCC1CCCN(C(=O)c2ccccc2NCc2cccnc2)C1 (centres undefined) | 18.9
10 | COc1ccc(-c2nc(C#N)c(N(C)C)o2)cc1S(=O)(=O)N1CCCC1 | -35.5
11 | Cc1cnn(CC2CN(Cc3ccc(C(N)=O)cc3)CCO2)c1 (centres undefined) | 37.4
12 | CS(=O)(=O)c1ccc(C(=O)N2CCCC(n3ccnc3)C2)cc1 (centres undefined) | -9.76
13 | Cc1ncsc1CN1C[C@H]2OCC[C@H]2[C@H](C(=O)NCC2CC2)C1 | 34.4
14 | CC(=O)N(Cc1ncc(C(C)C)o1)C1CCN(CCn2cncn2)C1 (centres undefined) | -13.2335
15 | Cc1ccccc1CN1C[C@@H](C(=O)N2CCCCO2)C[C@H]2OCC[C@H]21 | 42.7
16 | Cc1ccc(CN2CCC3(CC2)CN(c2cnn(C)c2)C(=O)CO3)o1 | -2.17
17 | Cc1ncc(Cl)c(C(=O)N2CCCC(n3nc(C)nc3C)C2)n1 (centres undefined) | 17.265
18 | CC(=O)c1cccc(OCCCC(=O)N(C)CCc2ccncc2)c1 | -8.19
19 | Cc1cc(C)n(C2CN(c3nc(-c4ccncc4)nc4c3CCC4)C2)n1 | 81.4
20 | O=C1C[C@@H]2[C@H](CCN2Cc2ccco2)N1c1ccsc1 | 39.3
21 | O=C1CO[C@@H]2CN(Cc3cccs3)C[C@H]2N1CC1CC1 | 24.5
22 | Cc1cc2ccccc2n1CC(=O)Nc1ccnn1CC1CCOC1 (centres undefined) | 40.7
23 | COCc1nc(N2CC[C@H](N(C)C)C2)c2cnn(C)c2n1 | -15.8
24 | Cc1cc(N2CCN(C(=O)c3cnn(C(C)C)c3)CC2)cc(C)n1 | 3
25 | CC1(C)[C@@H]2CC=C(CN3CCCn4nc(C(=O)O)cc4C3)[C@H]1C2 | 65.6
26 | CC(C)c1nccn1-c1cccc(C2CCCN(C3CCCC3)C2)n1 (centres undefined) | 35.3
27 | C=Cn1cc(CN2CCN(CC3(c4ccccc4)CC3)CC2)c(C)n1 | 26.57

Row | Compound | INHIBITION [%]
28 | O=C(COc1cccc(F)c1)N1C[C@@H](O)[C@H](N2CCCC2)C1 | 53.5
29 | Cn1nc(C2CCCNC2)c2c(C(=O)NC3CC3)cc(C3CC3)nc21 (centres undefined) | 52.4
30 | O=C(c1cccnc1)N1C[C@H]2CN(Cc3cccc(F)c3)C(=O)[C@H]2C1 | -55.2
31 | CCOc1ccc(CNC(C)c2ccc3[nH]c(=O)[nH]c3c2)cc1 (centres undefined) | 4.71
32 | Cc1occc1C(=O)N1CCc2c(COCC3CC3)cncc2C1 | 27.9
33 | Cc1ccc2nc(C)cc(NCCNS(=O)(=O)c3cn(C)nc3C)c2c1 | 55.5
34 | Cc1ccc(NC(=O)CNC(C)Cc2ccsc2)cc1F (centres undefined) | 52.2
35 | C=C(C)COc1cccc(CNCc2nc3ccccc3c(=O)[nH]2)c1 | 28.5
36 | COC(=O)c1ccc(CN[C@@H]2COC[C@H]2Cc2cc(C)no2)cc1 | 0.301
37 | CS(=O)(=O)NCCCNc1ccc(C(F)(F)F)cc1C#N | 72.6
38 | c1ncn(CC2CCCCN2Cc2csc(-c3ccsc3)n2)n1 (centres undefined) | -58.7
39 | CC(=O)N1CCn2c(-c3cccc(F)c3)cnc2C12CCNCC2 | 24.9
40 | CN(C)S(=O)(=O)c1csc(C(=O)N2CCC(C(N)=O)CC2)c1 | 60.1
41 | COCCN1CCN(Cc2noc(C3CC3)n2)CC1C (centres undefined) | 20.1
42 | CCN1CCN(C(=O)c2cc(C(F)(F)F)n[nH]2)[C@H]2CS(=O)(=O)C[C@H]21 | 33.7
43 | CC(C)OCCCNC(=O)CN1CCN(c2nccs2)C(C)C1 (centres undefined) | -27.5
44 | Cc1nc(CN2CCO[C@@H]3CC(COc4ccccn4)C[C@H]32)cs1 (some centres undefined) | 31.5
45 | CCOc1ccc(C(=O)N(C)Cc2nccn2CC(F)(F)F)cc1 | 21.7
46 | Cc1ccc(-c2cc(-c3c(C)nn(CCO)c3C)c(C#N)c(N)n2)cc1 | 14.1
47 | Cc1nc(N2CCN(c3ccccc3)CC2)c2c(n1)c(C)nn2C | 25.1
48 | Cc1nnc2n1CCN(CC(O)CN1CCC(C)CC1)C2 (centres undefined) | 78.2
49 | O=C(c1n[nH]c2c1CCN(Cc1nccs1)C2)N1CCCC1 | 18.1
50 | CNC(=O)c1cccc(C2CNCCN2C(=O)c2cccc(F)c2)c1 (centres undefined) | 44.8
51 | CC(C)Cc1nc(-c2ccnc(N3CCNCC3)n2)no1 | 31.2
52 | CNC(=O)CN1CCN(C(=O)c2ccn(C)c(=O)c2)CC1 | -7.31
53 | O=C(N1CCCC1)N1CCC2(CC1)C(=O)N(CC1CC1)c1ccccc12 | 23.5
54 | COc1cc(N2CCC3(CCN(C(=O)c4cccnc4)CC3)C2)ncn1 | -3.77
